# Test results reported in PubChem BioAssay (NCATS).
# Inconclusive results are not listed. Activity calls are given as the source filed them. The call rests on the fitted dose curve; in most records, active means well fitted inhibition curve with a large enough effect; inconclusive means small, poorly fitted or top-dose-only effect; inactive means no such curve, though single readings can be large or run the other way.
# Experiment: S16 Schwann cell PMP22 intronic element firefly luciferase assay (AID 624032); further: nearly all actives have a fitted effect of over 30% in size;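 on activity change, negative = inhibition: plate controls were DMSO for no effect and PTC124 positive control mean for full effect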
# Settings: S16 rat Schwann cells, PMP22 element FLuc, 24 h; series mostly up to 57.5 µM; activity change, negative = inhibition: at the top concentration
# Method in brief: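 Rat S16 Schwann cells stably carrying firefly luciferase driven by a PMP22 intronic element, in 10% FBS, treated 24 h at 37 C. ONE-Glo luminescence normalized to PTC124 control and DMSO (0%); curves classed by r2, magnitude and activity.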
# Potency means the concentration at half of the fitted maximal effect.
Compound,"activity change, negative = inhibition",Potency
CCN(CC)CCOC(=O)C1(c2ccccc2)CCCC1,-2.12% (inactive),–
O=C(O)CCc1nc2ccccc2[nH]1,7.72% (inactive),–
O=C1C(O)=C(O)C(=O)C(O)=C1O,-2.3% (inactive),–
CCC(C(=O)OCCOCCN(CC)CC)c1ccccc1 (configuration not stated),-5.25% (inactive),–
CCN1/C(=C/C=C/c2sc3ccccc3[n+]2CC)Sc2ccccc21,–,2030 nM (active)
Cc1ncc(CO)c(C=O)c1O,-10.6% (inactive),–
OC1C(O)C(O)C(O)C(O)C1O (configuration not stated),14.8% (inactive),–
CC1CCc2c(N3CCC(O)CC3)c(F)cc3c(=O)c(C(=O)O)cn1c23 (configuration not stated),11.9% (inactive),–
Cc1cccc(C)c1NC(=O)c1ccccc1C(=O)O,0.542% (inactive),–
COc1ccc(CCN(C)CCCN2CCc3cc(OC)c(OC)cc3CC2=O)cc1OC,4.54% (inactive),–
COc1cc(C)nc(-n2nc(C)cc2OC)n1,-10.9% [at 25.7 µM] (inactive),–
CC(=O)Nc1ccc(S(=O)(=O)Nc2ccc([N+](=O)[O-])cc2)cc1,8.49% (inactive),–
